In PubChem BioAssay (Tox21):
Records with an inconclusive call do not appear. Activity calls are given as the source filed them. Unless noted, calls come from the whole dose curve; as a rule, active = well fitted curve in the direction sought with a large enough effect in the repeat runs; inconclusive = weak or mixed curves; inactive = no such curve, though single readings can be large; an effect the other way counts as inactive or inconclusive.

Legend:
[1] = A CellTox Green Cytotoxicity Assay to monitor cytotoxicity in HEK293 cells - 32 hour (AID 1224881); note: nearly all actives have a fitted effect of over 40% in size; note: potency is the fitted concentration of half-maximal effect
Procedure, shortened: (§1)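 Homogeneous no-lysis format: HEK293 cell suspension mixed with CellTox Green reagent, seeded, incubated 5 h at 37 C/5% CO2, then dosed by pintool with compound in DMSO.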

[2] = A CellTox Green Cytotoxicity Assay to monitor cytotoxicity in HepG2 cells - 0 hour (AID 1224882); note: nearly all actives have a fitted effect of over 35% in size
Procedure, shortened: (§2)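 Fluorescent DNA-binding dye, 600 HepG2 cells/well, 5 h preincubation then compound in DMSO; same plates read at 0–40 h, 37 C.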

[3] = A CellTox Green Cytotoxicity Assay to monitor cytotoxicity in HepG2 cells - 32 hour (AID 1224883); note: nearly all actives have a fitted effect of over 50% in size; note: potency is the fitted concentration of half-maximal effect
Procedure, shortened: as §2

[4] = A CellTox Green Cytotoxicity Assay to monitor cytotoxicity in HEK293 cells - 8 hour (AID 1224884); note: nearly all actives have a fitted effect of over 35% in size; note: potency is the fitted concentration of half-maximal effect
Procedure, shortened: as §1

[5] = qHTS RealTime-Glo MT Cell Viability Assay in HepG2 cells - 16 hour (AID 1224885); note: nearly all actives have a fitted effect of over 50% in size; note: potency is the fitted concentration of half-maximal effect
Procedure, shortened: (§3)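 qHTS, HepG2, 600 cells/well, RealTime-Glo (NanoLuc + prosubstrate) added with cells; 5 h preincubation; DMSO compound addition; 37 C; luminescence at 0/8/16/24/32/40 h.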

[6] = qHTS RealTime-Glo MT Cell Viability Assay in HEK293 cells - 24 hour (AID 1224886); note: nearly all actives have a fitted effect of over 50% in size; note: potency is the fitted concentration of half-maximal effect; for activity change, negative = cytotoxicity: top concentration of the series differs between compounds
Procedure, shortened: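 Assay medium contained NanoLuc luciferase plus cell-permeant prosubstrate, added with HEK293 cells at 600 cells/well. After 5 h at 37 C/5% CO2 compounds were added; plates stayed at 37 C for 40 h with serial luminescence reads.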

[7] = qHTS RealTime-Glo MT Cell Viability Assay in HEK293 cells - 8 hour (AID 1224887); note: nearly all actives have a fitted effect of over 50% in size; note: potency is the fitted concentration of half-maximal effect; for activity change, negative = cytotoxicity: top concentration of the series differs between compounds
Procedure, shortened: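 Measured as luminescence from the same continuously cultured HEK293 wells at successive time points (0, 8, 16, 24, 32, 40 h) after compound addition. Reagent present from seeding; dosing at 5 h; incubation 37 C.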

[8] = A CellTox Green Cytotoxicity Assay to monitor cytotoxicity in HEK293 cells - 16 hour (AID 1224888); note: nearly all actives have a fitted effect of over 35% in size; note: potency is the fitted concentration of half-maximal effect
Procedure, shortened: as §1

[9] = qHTS RealTime-Glo MT Cell Viability Assay in HepG2 cells - 0 hour (AID 1224889); note: nearly all actives have a fitted effect of over 50% in size; note: potency is the fitted concentration of half-maximal effect
Procedure, shortened: as §3

[10] = A CellTox Green Cytotoxicity Assay to monitor cytotoxicity in HepG2 cells - 8 hour (AID 1224890); note: nearly all actives have a fitted effect of over 45% in size; note: potency is the fitted concentration of half-maximal effect
Procedure, shortened: as §2

[11] = qHTS assay to identify small molecule antagonists of the estrogen receptor alpha (ER-alpha) signaling pathway using the BG1 cell line in the presence of 0.1 nM 17-beta-estradiol - cell viability counter screen (AID 1259241); note: nearly all actives have a fitted effect of over 40% in size; note: potency is the fitted concentration of half-maximal effect
Procedure, shortened: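 VM7Luc4E2, 4,000 cells/well, phenol red-free medium + 10% charcoal-stripped FBS; 24 hr plating; cpd + 0.1 nM E2 final, 22 hr 37C/5% CO2; CellTiter-Fluor 30 min, fluorescence.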

[12] = qHTS assay to identify small molecule phospholipidosis (PLD) inducers (AID 1259344; active = well fitted curve in the direction sought with a large enough effect; an effect the other way counts as inactive or inconclusive)
Procedure, shortened: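 Image-based: LipidTOX Red pit count/intensity per well and per cell; HepG2, 24 h compound at 37 C, PFA fixation, Hoechst counterstain.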

[13] = qHTS assay to identify small molecule HDAC inhibitors (AID 1259364); note: potency is the fitted concentration of half-maximal effect;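 note: wild-type HCT-116 cells with endogenous class I/II HDAC activity; nearly all actives have a fitted effect of over 45% in size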; for activity change, negative = inhibition: top concentration of the series differs between compounds
Procedure, shortened: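 After a 2 hr compound incubation (37C, 5% CO2), HCT-116 cells seeded at 1,500/well the day before received HDAC-Glo reagent; signal read as luminescence after 30 min at room temperature.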

[14] = qHTS assay to identify small molecule HDAC inhibitors - cell viability counter screen (AID 1259365); note: nearly all actives have a fitted effect of over 50% in size; note: potency is the fitted concentration of half-maximal effect; for activity change, negative = cytotoxicity: series mostly up to about 92 µM
Procedure, shortened: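 Luminescence from CellTiter-Glo, developed 30min at room temperature, reports viability of wild-type HCT-116 cells treated 2hr with compounds at 37 C and 5% CO2 after overnight plating.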

[15] = qHTS assay to identify small molecule agonists of the sonic hedgehog signaling (Shh) pathway - cell viability counter screen (AID 1259366); note: nearly all actives have a fitted effect of over 50% in size; note: potency is the fitted concentration of half-maximal effect
Procedure, shortened: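 Cytotoxicity counter screen run in the same wells as the Shh reporter assay. NIH/3T3 cells carrying a Gli1 response element–driven luciferase were treated with DMSO-dissolved compounds for 24hr, and live-cell protease activity was measured with CellTiter-Fluor.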

[16] = qHTS assay to identify small molecule antagonists of the sonic hedgehog signaling (Shh) pathway - cell viability counter screen (AID 1259367); note: nearly all actives have a fitted effect of over 55% in size; note: potency is the fitted concentration of half-maximal effect
Procedure, shortened: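 Tox21 library chemicals were tested on a Gli1-Luc NIH/3T3 clone (2,000 cells/well) stimulated by conditioned medium; viability was quantified as fluorescence from CellTiter-Fluor reagent added at 23 hr.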

[17] = qHTS assay to identify small molecule antagonists of the androgen receptor (AR) signaling pathway using the MDA cell line in the presence of 0.5 nM R1881 - cell viability counter screen (AID 1259242); note: nearly all actives have a fitted effect of over 45% in size; note: potency is the fitted concentration of half-maximal effect
Procedure, shortened: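 Human breast carcinoma MDA-kb2 cells, cultured without CO2, receive compounds alongside 0.5 nM (final) R1881 agonist. After 16 hr at 37C, viability is taken as live-cell protease signal.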

[18] = molecular target: Estrogen receptor (Homo sapiens) (UniProt P03372); assay: qHTS assay to identify small molecule antagonists of the estrogen receptor alpha (ER-alpha) signaling pathway using the BG1 cell line in the presence of 0.1 nM 17-beta-estradiol (AID 1259244); note: nearly all actives have a fitted effect of over 50% in size; note: potency is the fitted concentration of half-maximal effect
Estrogen receptor (Homo sapiens), sequence (P03372 whole entry, looked up): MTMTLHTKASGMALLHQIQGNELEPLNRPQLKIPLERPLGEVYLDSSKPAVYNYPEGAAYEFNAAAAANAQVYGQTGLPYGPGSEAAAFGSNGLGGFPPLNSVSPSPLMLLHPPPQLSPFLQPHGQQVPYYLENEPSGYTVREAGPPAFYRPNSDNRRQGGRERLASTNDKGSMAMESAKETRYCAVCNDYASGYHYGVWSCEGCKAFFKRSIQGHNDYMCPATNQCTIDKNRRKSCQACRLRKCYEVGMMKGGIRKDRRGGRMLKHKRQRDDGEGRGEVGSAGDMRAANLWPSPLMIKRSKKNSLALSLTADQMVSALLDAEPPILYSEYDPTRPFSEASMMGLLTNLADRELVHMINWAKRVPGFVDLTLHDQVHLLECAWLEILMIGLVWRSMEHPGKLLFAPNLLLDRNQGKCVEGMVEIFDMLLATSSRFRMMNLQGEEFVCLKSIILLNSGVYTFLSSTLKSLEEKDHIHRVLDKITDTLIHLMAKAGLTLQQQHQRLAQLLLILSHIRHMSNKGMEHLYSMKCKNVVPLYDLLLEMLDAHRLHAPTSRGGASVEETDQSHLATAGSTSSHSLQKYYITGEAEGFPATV
Procedure, shortened: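 Seeding of stripped-serum-adapted VM7Luc4E2 cells, 24 h attachment, compound transfer, then 0.1 nM final 17beta-estradiol; after 22 h incubation, ONE-Glo reagent and luminescence reading.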

[19] = qHTS assay to identify small molecule agonists of the sonic hedgehog signaling (Shh) pathway (AID 1259368; calls by dose curve;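 note: NIH/3T3-derived 3T3Gli1-Luc cells carrying a stable Gli1-driven firefly luciferase reporter; series mostly up to about 92 µM; nearly all actives have a fitted effect of over 15% in size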)
Procedure, shortened: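 Stable NIH/3T3 Gli1-Luc reporter clone; 24 hr cpd exposure after a 4 hr settling period; luminescence endpoint.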

[20] = molecular target: Androgen receptor (Homo sapiens) (UniProt P10275); assay: qHTS assay to identify small molecule antagonists of the androgen receptor (AR) signaling pathway using the MDA cell line in the presence of 0.5 nM R1881 (AID 1259243); note: nearly all actives have a fitted effect of over 50% in size; note: potency is the fitted concentration of half-maximal effect
Androgen receptor (Homo sapiens), sequence (P10275 whole entry, looked up): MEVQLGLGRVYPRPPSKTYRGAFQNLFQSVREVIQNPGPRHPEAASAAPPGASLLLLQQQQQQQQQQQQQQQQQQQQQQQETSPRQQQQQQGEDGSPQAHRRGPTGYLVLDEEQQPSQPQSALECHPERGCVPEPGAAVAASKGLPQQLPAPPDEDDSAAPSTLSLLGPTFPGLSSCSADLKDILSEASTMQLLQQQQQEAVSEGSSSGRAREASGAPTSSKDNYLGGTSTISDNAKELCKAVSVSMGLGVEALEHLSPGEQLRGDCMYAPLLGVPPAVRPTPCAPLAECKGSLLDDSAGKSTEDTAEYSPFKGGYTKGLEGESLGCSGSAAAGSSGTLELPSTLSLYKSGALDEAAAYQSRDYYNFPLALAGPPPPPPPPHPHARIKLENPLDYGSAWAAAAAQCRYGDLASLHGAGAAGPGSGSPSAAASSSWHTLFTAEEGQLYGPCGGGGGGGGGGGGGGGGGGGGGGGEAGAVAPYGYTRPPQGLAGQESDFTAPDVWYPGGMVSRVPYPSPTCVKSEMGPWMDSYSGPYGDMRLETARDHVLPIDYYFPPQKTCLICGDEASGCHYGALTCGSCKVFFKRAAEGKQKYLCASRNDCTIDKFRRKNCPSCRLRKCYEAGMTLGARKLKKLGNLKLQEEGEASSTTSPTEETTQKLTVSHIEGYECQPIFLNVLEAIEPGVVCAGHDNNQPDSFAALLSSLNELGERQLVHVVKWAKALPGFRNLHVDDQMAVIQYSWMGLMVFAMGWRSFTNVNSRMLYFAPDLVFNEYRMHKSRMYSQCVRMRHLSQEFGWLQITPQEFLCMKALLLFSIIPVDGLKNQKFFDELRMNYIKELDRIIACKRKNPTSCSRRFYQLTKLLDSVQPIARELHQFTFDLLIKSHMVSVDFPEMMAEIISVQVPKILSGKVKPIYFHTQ
Procedure, shortened: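 Cells: MDA-kb2 (MMTV-luc). Stimulus: 0.5 nM R1881. Time: 16 hr, 37C, no CO2. Detection: ONE-Glo luminescence after 30 min at RT.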
% is set by controls: 0 for no effect and ±100 for the full control effect.

CC(NN)c1ccccc1 (centres undefined)
inactive: cytotoxicity increase [1] -15.1% [at 15.8 µM] | cytotoxicity [2] -2.26% [at 15.8 µM] | cytotoxicity increase [3] -12.7% [at 15.8 µM] | cytotoxicity increase [4] -1.23% [at 15.8 µM] | activity change, negative = cytotoxic [5] 0.634% [at 15.8 µM] | activity change, negative = cytotoxicity [6] -0.0571% [at 15.8 µM] | activity change, negative = cytotoxicity [7] -8.04% [at 15.8 µM] | activity change [8] -3.48% [at 15.8 µM, active compounds read high] | activity change, negative = cytotoxicity [9] -3.22% [at 15.8 µM] | cytotoxicity increase [10] -3.04% [at 15.8 µM] | activity change, negative = cytotoxicity [11] 6.27% [at 19 µM] | Potency [12] | activity change, negative = inhibition [13] 0.741% [at 19 µM] | activity change, negative = cytotoxicity [14] 0.995% [at 19 µM] | viability change, negative = cytotoxic [15] 2.68% [at 19 µM] | Potency [16]

C[C@]12CCC(=O)C=C1CC[C@@H]1[C@@H]2[C@@H](O)C[C@@]2(C)[C@H]1CC[C@]2(O)C(=O)COC(=O)CCC(=O)O
active: Potency [9] 3.38 µM
inactive: Potency [1] | Potency [2] | Potency [3] | Potency [4] | Potency [5] | Potency [6] | Potency [7] | Potency [8] | Potency [11] | Potency [17] | Potency [18] | Potency [14] | Potency [15] | Potency [16] | Potency [19]

C1CCCC1
inactive: Potency [1] | Potency [2] | Potency [3] | Potency [4] | Potency [5] | Potency [6] | Potency [7] | Potency [8] | Potency [9] | Potency [10] | Potency [11] | Potency [17] | Potency [13] | Potency [14] | Potency [15] | Potency [16] | Potency [19]

CCCCCOC(=O)CCCC
inactive: Potency [1] | Potency [2] | Potency [3] | Potency [4] | Potency [5] | Potency [6] | Potency [7] | Potency [8] | Potency [9] | Potency [10] | Potency [11] | Potency [17] | Potency [13] | Potency [14] | Potency [15] | Potency [16] | Potency [19]

CN(C)CCCOC1(Cc2ccccc2)CCCCCC1
inactive: Potency [1] | Potency [2] | Potency [3] | Potency [4] | Potency [5] | Potency [6] | Potency [7] | Potency [8] | Potency [9] | Potency [10] | Potency [11] | Potency [17] | Potency [20] | Potency [18] | Potency [13] | Potency [14] | Potency [15] | Potency [16] | Potency [19]

CCCCCCCCCCCC[N+](C)(C)CCCCCCCCCCCC
active: Potency [1] 15.5 µM | Potency [3] 7.76 µM | Potency [4] 19.5 µM | Potency [5] 8.71 µM | Potency [6] 6.92 µM | Potency [7] 17.4 µM | Potency [8] 17.4 µM | Potency [10] 19.5 µM | Potency [11] 54.5 µM | Potency [17] 27.3 µM | Potency [18] 30.6 µM | Potency [14] 54.5 µM | Potency [15] 24.3 µM | Potency [16] 27.3 µM
inactive: Potency [2] | Potency [19]

CC(C)(C)C(=O)OCOC(=O)C1N2C(=O)CC2S(=O)(=O)C1(C)C (centres undefined)
inactive: Potency [1] | Potency [2] | Potency [3] | Potency [4] | Potency [5] | Potency [6] | Potency [7] | Potency [8] | Potency [9] | Potency [11] | Potency [17] | Potency [20] | PLD induction [12] 3.21% [at 0.0123 µM] | Potency [13] | Potency [14] | Potency [16] | Potency [19]

Cc1cc(O)c(C(C)(C)C)cc1C(C)(C)C
active: Potency [1] 24.5 µM | Potency [3] 24.5 µM | Potency [4] 19.5 µM | Potency [5] 43.6 µM | Potency [6] 19.5 µM | Potency [7] 13.8 µM | Potency [8] 34.7 µM | Potency [10] 24.5 µM | Potency [20] 61.1 µM | Potency [18] 54.5 µM | Potency [15] 61.1 µM | Potency [16] 61.1 µM
inactive: Potency [2] | Potency [9] | Potency [11] | Potency [19]

O=C(O)c1cc(O)c2c(c1)C(=O)c1cccc(O)c1C2=O
active: Potency [13] 14.1 µM
inactive: Potency [1] | Potency [2] | Potency [3] | Potency [4] | Potency [5] | Potency [6] | Potency [7] | Potency [8] | Potency [9] | Potency [10] | Potency [17] | Potency [18] | Potency [14] | Potency [19]

NNc1nc(-c2ccc(N)cc2)cs1
inactive: Potency [1] | Potency [2] | Potency [3] | Potency [4] | Potency [5] | Potency [7] | Potency [8] | Potency [10] | Potency [18] | Potency [13] | Potency [14] | Potency [15] | Potency [19]

O=C(N/N=C/c1ccccc1O)c1ccncc1
active: Potency [18] 9.44 µM | Potency [13] 23.7 µM
inactive: Potency [1] | Potency [2] | Potency [3] | Potency [4] | Potency [5] | Potency [8] | Potency [9] | Potency [10] | Potency [11] | Potency [12] | Potency [14] | Potency [15] | Potency [16] | Potency [19]

Nc1nc2ccccc2n1Cc1ccc(F)cc1
inactive: Potency [1] | Potency [2] | Potency [4] | Potency [5] | Potency [7] | Potency [8] | Potency [10] | Potency [13] | Potency [14] | Potency [15] | Potency [16] | Potency [19]
active: Potency [3] 23.9 µM | Potency [20] 7.5 µM

CC1=NC(C)OC1C (centres undefined)
inactive: Potency [1] | Potency [2] | Potency [3] | Potency [4] | Potency [5] | Potency [7] | Potency [8] | Potency [9] | Potency [10] | Potency [11] | Potency [17] | Potency [18] | Potency [14] | Potency [19]

CCCCCCCCCCCC(=O)NCCCN(C)C
inactive: Potency [2] | Potency [9] | Potency [13] | Potency [14] | Potency [19]
active: Potency [1] 54.9 µM | Potency [3] 24.5 µM | Potency [4] 54.9 µM | Potency [5] 49 µM | Potency [6] 43.6 µM | Potency [7] 49 µM | Potency [10] 54.9 µM | Potency [20] 68.6 µM
